The source of these data is PubChem BioAssay (NCATS).

Results filed as inconclusive are left out. Values without a mark were called inactive. Calls of active or inactive are those of the source. Calls follow the shape of the dose curve; as a rule, active = well fitted curve in the direction sought with a large enough effect; inconclusive = small, poorly fitted or top-dose-only effect, or another doubt; inactive = no such curve, though single readings can be large; an effect the other way counts as inactive or inconclusive.

A short description of one assay: HPAF-II 18hr Apoptosis Induction qHTS against the NCATS CANVASS Library (AID 1347360). Also: 0% is about no effect. To be noted: HPAF-II caspase-3/7 luminescence; series mostly up to 46.1 µM; caspase activation: at the top concentration. The method in brief: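 HPAF-II cells (500/well, DMEM + 10% FBS) were exposed to compounds for 18 hours at 37 degrees C. Caspase-3/7 activity was then read by Caspase-Glo 3/7 luminescence after 15 min at room temperature.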
Regarding `CC1=CC2CC[C@@H]3[C@@H](C)C[C@H](C)[C@@H](C1)N23` (stereo partly drawn), the “caspase activation” value is 2.84%.

`CC=C1CN(C=O)[C@H]2C[C@@H]1[C@@H](C(=O)OC)[C@@]13CCOC21Nc1ccccc13` (stereo partly drawn): the “caspase activation” value is 3.04%.

Turning to `CCN1C[C@]2(C)CC[C@@H](O)[C@]34C1[C@H](C[C@H]23)C12CCC(CC14)[C@](O)(CO)[C@H]2O` (stereo partly drawn), the “caspase activation” value is 1.68%.

As to `CO[C@@H](/C=C/CC/C=C/C(=O)O)[C@@H](O)[C@H](C)[C@@H](O)/C(C)=C/[C@H](C)C(=O)CCCC1CC(=O)NC(=O)C1`, the “caspase activation” value is -2.58%.

Consider `CCCC[C@@H]1CC[C@H]2CCCC(CCC)N12` (stereo partly drawn), for which the “caspase activation” value was 1.45%.

With `C[C@]12CC(O)C3[C@@H](CCC4C[C@@H](O)CC[C@@]43CO)[C@@]1(O)CCC2C1=CC(=O)OC1` (stereo partly drawn), the “caspase activation” value is -1.83%.

For `CO[C@@H](/C=C/CC/C=C/C(=O)O)[C@@H](O)[C@H](C)/C=C(\C)[C@@H](O)[C@H](C)C(=O)CCCC1CC(=O)NC(=O)C1`, the “caspase activation” value was -1.09%.

Consider `O=C(c1ccccc1O)c1[nH]c(Cl)c(Cl)c1-n1c(C(=O)c2ccccc2O)cc(Cl)c1Cl`, for which the “caspase activation” value is 2.75%.

As to `CC[C@@H]1CN2CC[C@@]3(O)C(=Nc4cccc(OC)c43)[C@@H]2C[C@@H]1/C(=C\OC)C(=O)OC`, the “caspase activation” value is -2.24%.

In the case of `c1ccc2c3c([nH]c2c1)CNCC3`, the “caspase activation” value was 6.02%.

Consider `CNCCc1ccccc1`, for which the “caspase activation” value was 3.35%.

As for `CCCCC[C@@H]1OC(=O)[C@@H](C)N(C)C(=O)[C@H](CCCCC)OC(=O)C(C)N(C)C(=O)[C@H](CCCCC)OC(=O)[C@@H](C)N(C)C(=O)[C@H](CCCCC)OC(=O)C(C)N(C)C1=O` (stereo partly drawn), the “caspase activation” value is 3.11%.

Take `CO[C@H](c1ccccc1)[C@H]1NC(=O)C(C)NC(=O)C(C[C@@H](C)CO)N(C)C(=O)[C@@H](C(O)c2cn(C(C)(C)C3CO3)c3ccccc23)NC(=O)C(C(C)C=C(C)C)NC(=O)C(CC(C)C)N(C)C(=O)C(C(C)C)NC1=O` (stereo partly drawn): the “caspase activation” value was -1.73% [at 27.5 µM].

Consider `CC1=CC(=O)C2=C(C)C[C@H](O)[C@@H]3[C@H](OC(=O)[C@@H]3C)[C@@H]12`, for which the “caspase activation” value is 2.15%.

As to `CCN1C[C@]2(C)CC[C@H](O)[C@]34C1C(C[C@H]23)[C@@]12CC[C@H](CC14)[C@](O)(COC(=O)c1ccc(OC)c(OC)c1)[C@H]2O` (stereo partly drawn), the “caspase activation” value is -0.763%.

On to `CCC(=O)CCCCC[C@@H]1NC(=O)[C@H]2CCCCN2C(=O)[C@H]([C@@H](C)CC)NC(=O)[C@H](Cc2cn(OC)c3ccccc23)NC1=O`, for which the “caspase activation” value was 10.9%.

The next assay in a line: HEK293 12hr Apoptosis Induction qHTS against the NCATS CANVASS Library (AID 1347361). Also: potency is read from the fitted curve at half-maximal effect. As to caspase activation: 0% is about no effect. The following applies: HEK293 caspase-3/7 Caspase-Glo luminescence; series mostly up to 46.1 µM; caspase activation: at the top concentration. In a few lines:
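Read-out: Caspase-Glo 3/7 luminescence (DEVD substrate), 15 min RT. Preceded by 12 h compound exposure of HEK293, 500 cells/well, 11-pt qHTS titration; doxorubicin titration as control.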
A general note: qHTS replaces the single test concentration by a dilution series.
Turning to `CC1=CC2CC[C@@H]3[C@@H](C)C[C@H](C)[C@@H](C1)N23` (stereo partly drawn), the “caspase activation” value was -0.269%.

In the case of `CC=C1CN(C=O)[C@H]2C[C@@H]1[C@@H](C(=O)OC)[C@@]13CCOC21Nc1ccccc13` (stereo partly drawn), the “caspase activation” value was 0.994%.

On to `C[C@@H]1CC[C@@H](c2ccoc2)N2C[C@@]3(CC[C@@H]12)CS[C@@]1(CC[C@H]2[C@H](C)CC[C@@H](c4ccoc4)N2[C@@H]1O)C3`, for which the Potency is 8.33 µM (active).

Take `CCN1C[C@]2(C)CC[C@@H](O)[C@]34C1[C@H](C[C@H]23)C12CCC(CC14)[C@](O)(CO)[C@H]2O` (stereo partly drawn): the “caspase activation” value is 0.878%.

Regarding `CO[C@@H](/C=C/CC/C=C/C(=O)O)[C@@H](O)[C@H](C)[C@@H](O)/C(C)=C/[C@H](C)C(=O)CCCC1CC(=O)NC(=O)C1`, the “caspase activation” value was -0.634%.

On to `CCCC[C@@H]1CC[C@H]2CCCC(CCC)N12` (stereo partly drawn), for which the “caspase activation” value was 1.87%.

Regarding `C[C@]12CC(O)C3[C@@H](CCC4C[C@@H](O)CC[C@@]43CO)[C@@]1(O)CCC2C1=CC(=O)OC1` (stereo partly drawn), the “caspase activation” value is 2.16%.

Turning to `CO[C@@H](/C=C/CC/C=C/C(=O)O)[C@@H](O)[C@H](C)/C=C(\C)[C@@H](O)[C@H](C)C(=O)CCCC1CC(=O)NC(=O)C1`, the “caspase activation” value is 1.28%.

For the compound `O=C(c1ccccc1O)c1[nH]c(Cl)c(Cl)c1-n1c(C(=O)c2ccccc2O)cc(Cl)c1Cl`, the “caspase activation” value is 10.3%.

Consider `CC[C@@H]1CN2CC[C@@]3(O)C(=Nc4cccc(OC)c43)[C@@H]2C[C@@H]1/C(=C\OC)C(=O)OC`, for which the “caspase activation” value is 5.73%.

With `c1ccc2c3c([nH]c2c1)CNCC3`, the “caspase activation” value is 1.99%.

Take `CNCCc1ccccc1`: the “caspase activation” value is 1.1%.

As for `CCCCC[C@@H]1OC(=O)[C@@H](C)N(C)C(=O)[C@H](CCCCC)OC(=O)C(C)N(C)C(=O)[C@H](CCCCC)OC(=O)[C@@H](C)N(C)C(=O)[C@H](CCCCC)OC(=O)C(C)N(C)C1=O` (stereo partly drawn), the “caspase activation” value was 5.7%.

Consider `CO[C@H](c1ccccc1)[C@H]1NC(=O)C(C)NC(=O)C(C[C@@H](C)CO)N(C)C(=O)[C@@H](C(O)c2cn(C(C)(C)C3CO3)c3ccccc23)NC(=O)C(C(C)C=C(C)C)NC(=O)C(CC(C)C)N(C)C(=O)C(C(C)C)NC1=O` (stereo partly drawn), for which the “caspase activation” value was 3.79% [at 27.5 µM].

With `CC1=CC(=O)C2=C(C)C[C@H](O)[C@@H]3[C@H](OC(=O)[C@@H]3C)[C@@H]12`, the “caspase activation” value was 2.46%.

With `CCN1C[C@]2(C)CC[C@H](O)[C@]34C1C(C[C@H]23)[C@@]12CC[C@H](CC14)[C@](O)(COC(=O)c1ccc(OC)c(OC)c1)[C@H]2O` (stereo partly drawn), the “caspase activation” value was 1.39%.

Take `CCC(=O)CCCCC[C@@H]1NC(=O)[C@H]2CCCCN2C(=O)[C@H]([C@@H](C)CC)NC(=O)[C@H](Cc2cn(OC)c3ccccc23)NC1=O`: the “caspase activation” value is 0.875%.
